Test results reported in PubChem BioAssay (Tox21).
Several values for one entry are separate records, joined by “and”; a condition that tells them apart may be missing. Equal values may be shown once. Results filed as inconclusive are left out. Activity calls are given as the source filed them. Unless noted, calls follow the shape of the dose curve; as a rule, active = well fitted inhibition curve with a large enough effect in the signal ratio in the repeat runs; inconclusive = weak or mixed curves, or effect the other way; inactive = flat fitted curve, though single readings scatter; the % refers to the signal ratio.

Test: qHTS assay for small molecule disruptors of the mitochondrial membrane potential - cell viability (AID 720634; calls by dose curve; also: nearly all actives have a fitted effect of over 20% in size;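 as to activity change, negative = cytotoxicity: human HepG2 liver cancer cells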)
Details: HepG2 viability, ATP luminescence (CellTiter-Glo), 1 h; series mostly up to 83.2 µM; activity change, negative = cytotoxicity: at the top concentration
In short: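 Luminescence from CellTiter-Glo (ATP content) gave viability in HepG2 cells, read in the same wells as the MMP dye assay after 1 hr compound exposure at 37 C.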
% is scaled to controls: 0 for no effect and ±100 for the full control effect; potency is read from the fitted curve at half-maximal effect.

Compound | activity change, negative = cytotoxicity | Potency
O=c1[nH]c2ccccc2n1CCCN1CCC(n2c(=O)[nH]c3cc(Cl)ccc32)CC1 | -15% (inactive) | –
CCCCCCCCc1ccc(O)cc1 | – | 15.4 µM (active)
CN(C)C(=S)S | – | inactive
CN(C)c1ccc(N=Nc2ccccc2)cc1 | – | 48.6 µM (active)
CCCCN(CCCC)C(=S)[S-].CCCCN(CCCC)C(=S)[S-].[Zn+2] | – | inactive
N#CC(Cl)Cl | 12% (inactive) | –
C[C@@H]1CC[C@@]2(OC1)O[C@H]1[C@@H](O)[C@H]3[C@@H]4CC[C@H]5C[C@@H](O[C@@H]6O[C@H](CO)[C@H](O[C@@H]7O[C@H](CO)[C@@H](O)[C@H](O[C@@H]8OC[C@@H](O)[C@H](O)[C@H]8O)[C@H]7O[C@@H]7O[C@H](CO)[C@@H](O)[C@H](O[C@@H]8O[C@H](CO)[C@@H](O)[C@H](O)[C@H]8O)[C@H]7O)[C@H](O)[C@H]6O)[C@H](O)C[C@]5(C)[C@H]4CC[C@]3(C)[C@H]1[C@@H]2C | – | 18.3 µM (active)
[Hg+2].[I-].[I-] | – | 48.6 µM (active)
C=CC(=O)OCCCCOC(=O)C=C | 30.1% (inactive) | –
C[C@H]1CC[C@@H]2[C@@H](C)[C@H]3[C@H](C[C@H]4[C@@H]5CC=C6CC(O[C@@H]7O[C@H](CO)[C@H](O)[C@H](O[C@@H]8O[C@H](CO)[C@@H](O)[C@H](O)[C@H]8O)[C@H]7O[C@H]7O[C@@H](C)[C@H](O)[C@@H](O)[C@H]7O)CC[C@]6(C)[C@H]5CC[C@]34C)N2C1 (some centres undefined) | – | 18.8 µM (active) and 70.8 µM (active)
N#C/C=C/C#N | -12.1% [at 95.3 µM] (inactive) | –
CN(C)C(=S)[S-].CN(C)C(=S)[S-].[Cu+2] | 22.8% [at 39.1 µM] (inactive) | –
O=C/C(Cl)=C(/Cl)C(=O)O | – | 61.1 µM (active)
O=[N+]([O-])c1cc(C(F)(F)F)c(Cl)c([N+](=O)[O-])c1Cl | – | 15.4 µM (active)
CN(C)S(=O)(=O)N(SC(F)(Cl)Cl)c1ccccc1 | – | 61.1 µM (active)
CC(=O)Nc1ccc2c(c1)Cc1ccccc1-2 | -7.59% [at 95.3 µM] (inactive) | –
CCCSP(=O)(OCC)SCCC | 17.4% [at 95.3 µM] (inactive) | –

Test: qHTS assay for small molecule disruptors of the mitochondrial membrane potential (AID 720635)
Details: HepG2 mitochondrial membrane potential, Mito-MPS dye ratio; series mostly up to 83.2 µM; ratio activity, negative = MMP loss: at the top concentration
In short: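 HepG2 cells exposed to compound 1 hr at 37C, then Mito-MPS dye 30 min. Ratio read of aggregate (540/590 nm) versus monomer (490/535 nm) fluorescence.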

Compound | ratio activity, negative = MMP loss | Potency
O=c1[nH]c2ccccc2n1CCCN1CCC(n2c(=O)[nH]c3cc(Cl)ccc32)CC1 | -25.8% (inactive) | –
Fc1ccc(Oc2ccnc3cc(Cl)cc(Cl)c23)cc1 | – | 30.6 µM (active)
CCCCCCCCc1ccc(O)cc1 | – | 4.89 µM (active)
N#CCCC(Br)(C#N)CBr (centres undefined) | – | 61.1 µM (active)
O=C(Nc1ccc2[nH]ccc2c1)c1cc2cc(F)ccc2n1Cc1cccc(F)c1 | – | 0.686 µM (active)
CC(C)C1CCC(Cc2ccc(Cl)cc2)C1(O)Cn1cncn1 (centres undefined) | – | 15.2 µM (active)
ClC1=C(Cl)[C@]2(Cl)[C@H]3[C@H]([C@H]4C=C[C@H]3C4)[C@@]1(Cl)C2(Cl)Cl | – | 43.3 µM (active)
CN(C)C(=S)S | -9.13% [at 95.3 µM] (inactive) | –
CC(C)[C@H](C(=O)OC(C#N)c1cccc(Oc2ccccc2)c1)c1ccc(OC(F)F)cc1 (some centres undefined) | – | 17.2 µM (active)
CCCCN(CCCC)C(=S)[S-].CCCCN(CCCC)C(=S)[S-].[Zn+2] | – | 27.3 µM (active)
CC1(c2ccc(Oc3ccccc3)cc2)OC(=O)N(Nc2ccccc2)C1=O (centres undefined) | – | 3.88 µM (active)
C[C@@H]1CC[C@@]2(OC1)O[C@H]1[C@@H](O)[C@H]3[C@@H]4CC[C@H]5C[C@@H](O[C@@H]6O[C@H](CO)[C@H](O[C@@H]7O[C@H](CO)[C@@H](O)[C@H](O[C@@H]8OC[C@@H](O)[C@H](O)[C@H]8O)[C@H]7O[C@@H]7O[C@H](CO)[C@@H](O)[C@H](O[C@@H]8O[C@H](CO)[C@@H](O)[C@H](O)[C@H]8O)[C@H]7O)[C@H](O)[C@H]6O)[C@H](O)C[C@]5(C)[C@H]4CC[C@]3(C)[C@H]1[C@@H]2C | – | 4.59 µM (active)
[Hg+2].[I-].[I-] | – | 17.2 µM (active)
C=CC(=O)OCCCCOC(=O)C=C | 10.8% (inactive) | –
C[C@H]1CC[C@@H]2[C@@H](C)[C@H]3[C@H](C[C@H]4[C@@H]5CC=C6CC(O[C@@H]7O[C@H](CO)[C@H](O)[C@H](O[C@@H]8O[C@H](CO)[C@@H](O)[C@H](O)[C@H]8O)[C@H]7O[C@H]7O[C@@H](C)[C@H](O)[C@@H](O)[C@H]7O)CC[C@]6(C)[C@H]5CC[C@]34C)N2C1 (some centres undefined) | – | 18.8 µM (active) and 35.5 µM (active)
Oc1cc(Cl)c(Cl)c(Cl)c1 | – | 2.31 µM (active)
CN(C)C(=S)[S-].CN(C)C(=S)[S-].[Cu+2] | – | 0.592 µM (active)
O=C/C(Cl)=C(/Cl)C(=O)O | – | 24.3 µM (active) and 38.6 µM (active)
O=[N+]([O-])c1cc(C(F)(F)F)c(Cl)c([N+](=O)[O-])c1Cl | – | 13.7 µM (active)
Oc1ccc(C(=C(Cl)Cl)c2ccc(O)cc2)cc1 | – | 17.2 µM (active)
CN(C)S(=O)(=O)N(SC(F)(Cl)Cl)c1ccccc1 | – | 4.86 µM (active)
CC(=O)Nc1ccc2c(c1)Cc1ccccc1-2 | – | 31.1 µM (active)
CCCCCCCCCCCCBr | – | 27.3 µM (active)
Nc1ccccc1C(=O)OC/C=C/c1ccccc1 | – | 19.4 µM (active)
Nc1ccc(Cc2ccc(N)c(Cl)c2)cc1Cl | – | 59.1 µM (active)
CC(C)OC(=O)C(O)(c1ccc(Cl)cc1)c1ccc(Cl)cc1 | – | 24.3 µM (active)
CC1(C)C(/C=C(\Cl)C(F)(F)F)C1C(=O)OC(C#N)c1cccc(Oc2ccccc2)c1 (centres undefined) | – | 34.9 µM (active)
